Here are results for eight compounds from PubChem BioAssay (Tox21).

A short description of assay [1]: Nuclear factor erythroid 2-related factor 2/antioxidant responsive element (Nrf2/ARE) small molecule agonists: qHTS cell viability counter screen in human keratinocytes (AID 1919968; active means well fitted curve in the direction sought with a large enough effect in the repeat runs; an effect the other way counts as inactive or inconclusive; further: nearly all actives have a fitted effect of over 55% in size; further: potency means the concentration at half of the fitted maximal effect). Put shortly:
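Parallel cytotoxicity read: KeratinoSens HaCaT cells, compound treatment 23 h, viability by CellTiter-Fluor fluorescence 1 h post-reagent.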

Assay [2] in a line: Nuclear factor erythroid 2-related factor 2/antioxidant responsive element (Nrf2/ARE) small molecule agonists: luciferase reporter gene qHTS assay in human keratinocytes (AID 1919969). Further: nearly all actives have a fitted effect of over 35% in size.
Assay [3] has as its target Gonadotropin-releasing hormone receptor (Homo sapiens) (UniProt P30968). The experiment in a line: Human gonadotropin-releasing hormone receptor (GnRHR) small molecule agonists, calcium flux assay in GnRHR-HEK293 cells (AID 1920063). Further: nearly all actives have a fitted effect of over 35% in size. Put shortly:
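Calcium flux, agonist mode, human GnRHR stably integrated in HEK293; dye 1 h at 37 C before compound; Ex/Em=480/540 kinetic read, 3 min; 15 concentrations, triplicate.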

For assay [4], the target named is KiSS-1 receptor (Homo sapiens) (UniProt Q969F8). Nature of the assay: Human kisspeptin (KISS1R) small molecule agonists, calcium flux assay in KISS1R-HEK293 cells (AID 1920064; active means well fitted curve in the direction sought with a large enough effect in the repeat runs; an effect the other way counts as inactive or inconclusive). The method, boiled down:
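Triplicate 15-concentration series were applied to dye-loaded human KISS1R HEK293 cells, and agonist-evoked calcium fluorescence was captured for 3 min.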
In general terms: Calcium flux is commonly read through the fluorescence of an indicator in the cells.

Assay [5] is described as follows: G protein-coupled receptor (GPCR) small molecule agonists, calcium flux assay: HEK293 wild type cell line counter screen (AID 1920065). The method, boiled down:
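Non-specific calcium responders were flagged by adding DMSO-dissolved compounds to dye-loaded cells and reading 480/540 nm fluorescence each second for 3 min; ATP served as positive control.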

Assay [6] is described as follows: p53 small molecule agonists, cell-based qHTS assay with human liver microsomes (AID 1963577).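 Further: p53 response element beta-lactamase reporter cells with liver microsomes plus NADPH.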 Put shortly: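 Steps: plate p53RE-bla cells, incubate 5 h at 37 C; add compound in DMSO; add microsomes (0.5 mg/mL final) and NADPH (0.5 mg/mL final); incubate 16 h at 37 C; add LiveBLAzer, 2 h RT; read fluorescence.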
On the technique in general: In qHTS, concentration-response curves come from the screen itself.

Assay [7] can be described thus: p53 small molecule agonists, cell-based qHTS assay with rat liver microsomes (AID 1963578). The method, boiled down: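 Metabolic activation is supplied by rat liver microsomes with NADPH (each 0.5 mg/mL final). p53RE-bla cells incubate with compound 16 h at 37 C; reporter activity is measured by LiveBLAzer fluorescence.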
Assay [8] is described as follows: p53 small molecule agonists, cell-based qHTS assay with human liver microsomes: qHTS cell viability counter screen (AID 1963579). Further: nearly all actives have a fitted effect of over 45% in size. The method, boiled down: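 After the 460/530 nm beta-lactamase read, CellTiter-Glo was added to the same wells and luminescence measured after 30 min at room temperature, giving viability of p53RE-bla cells treated 16 h with compounds plus microsomes and NADPH.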

The nature of assay [9]: p53 small molecule agonists, cell-based qHTS assay with rat liver microsomes: qHTS cell viability counter screen (AID 1963580). Further: nearly all actives have a fitted effect of over 45% in size. The method, boiled down:
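Rat liver microsome (0.5 mg/mL final) and NADPH (0.5 mg/mL final) co-incubation with compounds for 16 h at 37 C on HCT-116 p53RE-bla cells; cytotoxicity taken from intracellular ATP luminescence.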

Assay [10] can be described thus: p53 small molecule agonists, cell-based qHTS assay: qHTS cell viability counter screen (AID 1963581). Further: nearly all actives have a fitted effect of over 45% in size. The method, boiled down: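 Multiplexed with the reporter read, a CellTiter-Glo step (30 min, room temperature) gauges ATP-based viability of HCT-116 p53RE-bla cells after 16 h compound incubation at 37 C.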
The nature of assay [11]: p53 small molecule agonists, cell-based qHTS assay (AID 1963582; active means well fitted activation curve with a large enough effect in the signal ratio in the repeat runs, not every such curve was filed as active; the % refers to the signal ratio). Put shortly: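 Beta-lactamase reporter cells (p53RE-bla) treated with compounds for 16 h at 37 C; FRET substrate, 2 h, room temperature; fluorescence intensity.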
In assay [12] the target is 5-hydroxytryptamine receptor 2A (Homo sapiens) (UniProt P28223). The experiment in a line: 5-hydroxytryptamine receptor 2A (HTR2A) small molecule antagonists, cell-based qHTS assay (AID 1963586). Further: nearly all actives have a fitted effect of over 45% in size. Further: potency means the concentration at half of the fitted maximal effect. The method, boiled down:
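CHO cells stably expressing human HTR2A were plated for 18 h at 37 C, then loaded with calcium dye for 1 h. Compounds were preincubated 5 min at room temperature before DOI (4 nM solution) was added. Kinetic fluorescence was read for 3 min.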

For assay [13] the target is unchanged. The experiment in a line: 5-hydroxytryptamine receptor 2A (HTR2A) small molecule agonists, cell-based qHTS assay (AID 1963587). Further: nearly all actives have a fitted effect of over 30% in size. Further: potency means the concentration at half of the fitted maximal effect. Put shortly:
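Kinetic calcium-flux fluorescence (2 min, 1 sec intervals) after compound addition in agonist mode. HTR2A-CHO cells were cultured 18 h, then dye-loaded 1 h at 37 C.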

For assay [14], the target named is Muscarinic acetylcholine receptor M1 (Homo sapiens) (UniProt P11229). Nature of the assay: Cholinergic receptor muscarinic 1 (CHRM1) small molecule antagonists, cell-based qHTS assay (AID 1963588). Further: nearly all actives have a fitted effect of over 40% in size. Further: potency means the concentration at half of the fitted maximal effect. The method, boiled down:
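Compounds were tested at 15 concentrations in three independent runs. Dye-loaded CHRM1-CHO cells were exposed 5 min at room temperature before stimulation by acetylcholine added at 50nM. Intracellular calcium was read kinetically on FDSS for 3 min.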

For assay [15] the target is unchanged. The experiment in a line: Cholinergic receptor muscarinic 1 (CHRM1) small molecule agonists, cell-based qHTS assay (AID 1963589). Further: nearly all actives have a fitted effect of over 35% in size. Put shortly:
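qHTS, 15-point titration, 3 independent runs: compounds pin-transferred onto dye-loaded CHRM1-CHO cells (human M1), calcium fluorescence followed every second to detect agonism.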

The nature of assay [16]: cAMP Responsive Elements (CRE) small molecule antagonists, cell-based qHTS assay (AID 1963591; active means well fitted inhibition curve with a large enough effect in the signal ratio in the repeat runs, not every such curve was filed as active; the % refers to the signal ratio). The method, boiled down: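 Fluorescence intensity from cleaved LiveBLAzer B/G substrate (2 h, room temperature) quantified CRE-bla activity in HEK 293T cells exposed 3 h to compound with 0.25 uM final NKH477.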
The target of assay [17] is Beta-2 adrenergic receptor (Homo sapiens) (UniProt P07550). The experiment in a line: Adrenergic beta2 receptor (ADRB2) small molecule antagonists, cell-based qHTS assay (AID 1963592). Further: series mostly up to about 92 µM; nearly all actives have a fitted effect of over 50% in size. Put shortly:
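Assay format: CHO-ADRB2 cells, 18-20hr seeding at 37C/5% CO2, then compound plus 1nM isoproterenol agonist mix for 0.5hr RT. Homogeneous time-resolved fluorescence cAMP detection after 1hr, expressed as 665/615 nm ratio.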

For assay [18], the target named is D(2) dopamine receptor (Homo sapiens) (UniProt P14416). Nature of the assay: Dopamine D2 receptor (DRD2) small molecule agonists, cell-based qHTS assay (AID 1963594). Further: nearly all actives have a fitted effect of over 35% in size. The method, boiled down: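 cAMP accumulation in DRD2-HEK293 cells measured by HTRF after 1 h detection; compounds added 10 min before NKH477 (200nM […]) forskolin-analogue stimulation, 30 min at room temperature, with Ro20-1724 present at 0.1 mM final.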
Sequence of D(2) dopamine receptor (Homo sapiens) (P14416 whole entry, looked up): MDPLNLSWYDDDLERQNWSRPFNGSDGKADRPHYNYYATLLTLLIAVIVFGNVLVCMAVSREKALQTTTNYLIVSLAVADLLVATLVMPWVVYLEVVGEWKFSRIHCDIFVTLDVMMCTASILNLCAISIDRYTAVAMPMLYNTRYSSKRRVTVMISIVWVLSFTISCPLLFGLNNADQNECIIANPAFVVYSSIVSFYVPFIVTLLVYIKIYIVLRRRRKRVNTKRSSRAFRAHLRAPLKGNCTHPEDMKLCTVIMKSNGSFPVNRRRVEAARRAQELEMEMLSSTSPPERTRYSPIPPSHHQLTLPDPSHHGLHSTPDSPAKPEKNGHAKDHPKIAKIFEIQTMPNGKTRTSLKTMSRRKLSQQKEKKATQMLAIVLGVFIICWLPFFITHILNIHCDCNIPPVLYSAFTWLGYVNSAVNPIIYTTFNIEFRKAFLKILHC

Assay [19] shares this target. The experiment in a line: Dopamine D2 receptor (DRD2) small molecule antagonists, cell-based qHTS assay (AID 1963595; active means well fitted inhibition curve with a large enough effect in the signal ratio in the repeat runs, with a control signal flat; the % refers to the signal ratio). Put shortly:
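Readout: HTRF cAMP, cAMP-d2 competing with cellular cAMP for anti-cAMP cryptate, read after 1 h. Cells: DRD2-HEK293. Conditions: 0.1 mM Ro20-1724, 12 nM quinpirole, 200 nM NKH477, 30 min RT.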

The nature of assay [20]: cAMP Responsive Elements (CRE) small molecule agonists, cell-based qHTS assay (AID 1963590). The method, boiled down: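 Quantitative HTS for CRE agonists: HEK 293T CRE-bla cells, overnight plating, 3 h compound incubation at 37 C/5% CO2, then 2 h room-temperature LiveBLAzer B/G FRET substrate loading.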

Records with an inconclusive call do not appear. Where a structure was tested more than once in an assay, its records may differ in their call. Active and inactive are the calls of the source. Unless noted, the call rests on the fitted dose curve.

Sequence of Muscarinic acetylcholine receptor M1 (Homo sapiens) (P11229 whole entry, looked up): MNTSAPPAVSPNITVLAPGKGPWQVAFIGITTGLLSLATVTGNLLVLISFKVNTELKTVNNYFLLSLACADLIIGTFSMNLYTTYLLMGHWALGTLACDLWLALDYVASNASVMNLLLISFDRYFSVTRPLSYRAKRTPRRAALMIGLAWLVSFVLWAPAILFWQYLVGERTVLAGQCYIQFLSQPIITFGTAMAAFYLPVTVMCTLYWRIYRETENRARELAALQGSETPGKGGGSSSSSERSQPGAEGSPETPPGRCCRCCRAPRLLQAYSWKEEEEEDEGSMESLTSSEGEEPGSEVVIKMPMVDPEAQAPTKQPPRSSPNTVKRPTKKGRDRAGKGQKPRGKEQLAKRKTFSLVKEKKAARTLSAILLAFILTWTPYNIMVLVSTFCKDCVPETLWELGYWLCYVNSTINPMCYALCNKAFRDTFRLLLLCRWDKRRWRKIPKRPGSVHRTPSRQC
Sequence of 5-hydroxytryptamine receptor 2A (Homo sapiens) (P28223 whole entry, looked up): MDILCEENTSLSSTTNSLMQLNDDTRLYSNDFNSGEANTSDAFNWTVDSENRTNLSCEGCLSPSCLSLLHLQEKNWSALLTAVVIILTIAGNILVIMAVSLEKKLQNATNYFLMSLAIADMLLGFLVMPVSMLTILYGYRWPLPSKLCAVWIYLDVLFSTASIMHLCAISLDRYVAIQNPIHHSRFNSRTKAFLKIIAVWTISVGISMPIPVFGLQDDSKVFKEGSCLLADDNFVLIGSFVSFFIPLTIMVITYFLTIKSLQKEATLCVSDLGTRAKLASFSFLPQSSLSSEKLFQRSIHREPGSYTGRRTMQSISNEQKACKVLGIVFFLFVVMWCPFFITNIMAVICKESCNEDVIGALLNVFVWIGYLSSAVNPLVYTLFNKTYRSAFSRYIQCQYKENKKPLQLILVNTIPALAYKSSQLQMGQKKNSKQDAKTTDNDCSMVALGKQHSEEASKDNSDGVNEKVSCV
Sequence of KiSS-1 receptor (Homo sapiens) (Q969F8 whole entry, looked up): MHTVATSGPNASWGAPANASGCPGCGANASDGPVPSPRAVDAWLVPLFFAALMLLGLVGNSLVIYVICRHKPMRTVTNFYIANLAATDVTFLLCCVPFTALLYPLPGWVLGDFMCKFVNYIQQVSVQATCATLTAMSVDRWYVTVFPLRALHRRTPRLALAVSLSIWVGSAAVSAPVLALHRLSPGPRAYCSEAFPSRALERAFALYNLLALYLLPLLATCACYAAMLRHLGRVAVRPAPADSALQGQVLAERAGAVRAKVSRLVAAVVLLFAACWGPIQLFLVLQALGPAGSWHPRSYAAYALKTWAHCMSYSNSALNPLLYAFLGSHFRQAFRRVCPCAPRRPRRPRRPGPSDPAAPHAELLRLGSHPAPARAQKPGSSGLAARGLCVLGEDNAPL
Sequence of Beta-2 adrenergic receptor (Homo sapiens) (P07550 whole entry, looked up): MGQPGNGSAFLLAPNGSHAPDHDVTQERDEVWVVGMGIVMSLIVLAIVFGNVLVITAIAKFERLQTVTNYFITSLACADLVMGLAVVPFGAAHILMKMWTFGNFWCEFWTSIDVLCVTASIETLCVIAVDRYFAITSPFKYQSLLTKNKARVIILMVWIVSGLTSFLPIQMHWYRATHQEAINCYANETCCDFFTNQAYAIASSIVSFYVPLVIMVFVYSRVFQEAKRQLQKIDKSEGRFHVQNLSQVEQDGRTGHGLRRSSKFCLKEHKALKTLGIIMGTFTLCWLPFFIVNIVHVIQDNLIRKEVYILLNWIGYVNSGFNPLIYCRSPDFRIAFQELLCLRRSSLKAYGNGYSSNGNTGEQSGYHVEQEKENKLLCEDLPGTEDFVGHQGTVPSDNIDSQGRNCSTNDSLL
Sequence of Gonadotropin-releasing hormone receptor (Homo sapiens) (P30968 whole entry, looked up): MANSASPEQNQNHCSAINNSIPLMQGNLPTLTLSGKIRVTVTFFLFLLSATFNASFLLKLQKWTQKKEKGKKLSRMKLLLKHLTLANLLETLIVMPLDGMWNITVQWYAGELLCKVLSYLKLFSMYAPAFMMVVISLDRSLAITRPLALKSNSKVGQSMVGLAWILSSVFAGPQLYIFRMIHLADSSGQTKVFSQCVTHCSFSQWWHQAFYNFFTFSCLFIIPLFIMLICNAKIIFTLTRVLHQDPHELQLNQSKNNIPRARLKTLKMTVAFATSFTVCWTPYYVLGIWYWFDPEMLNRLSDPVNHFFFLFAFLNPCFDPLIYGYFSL

Turning to `Cc1cc(Cl)ccc1OCC(=O)O`, the Potency result in [1], in assay [2], in assay [3], in assay [4], in [5] and in [6] was “inactive” in each case. Further, the Potency result in assay [7], in [8], in assay [9], in assay [10], in assay [11] and in [12] was “inactive” in each case. Besides, the Potency result in [13], in assay [14], in assay [15], in assay [16], in assay [17] and in assay [18] was “inactive” in each case. Also, the Potency entry in assay [19] was “inactive”.

On to `CCC(=O)OC1(c2ccccc2)CCN(C)CC1`, for which the Potency entry in [1], in [2], in assay [3], in assay [4], in assay [5] and in assay [6] was “inactive” in each case. Further, the Potency result in assay [7], in assay [8], in assay [9], in assay [10], in assay [11] and in assay [12] was “inactive” throughout. Besides, the Potency result in assay [13], in [14], in assay [15], in assay [16], in assay [17] and in assay [18] was “inactive” each time. For the same compound, in assay [19], the Potency entry is “inactive”.

Regarding `CCN(Cc1ccc(Cl)nc1)/C(=C/[N+](=O)[O-])NC`, the Potency entry in assay [1], in assay [2], in assay [3], in assay [4], in [5] and in [6] was “inactive” in each case. The Potency entry in assay [7], in assay [8], in assay [9], in assay [10], in assay [11] and in assay [12] was “inactive” in each case. In addition, the Potency entry in assay [13], in assay [14], in assay [15], in assay [20], in [17] and in assay [18] was “inactive” in each case.

Turning to `CC(C)CCCCCOC(=O)c1ccccc1C(=O)OCCCCCC(C)C`, the Potency entry in [1], in assay [2], in [3], in assay [4], in assay [5] and in assay [6] was “inactive” in each case. Besides, the Potency entry in assay [7], in [8], in assay [9], in assay [10], in assay [11] and in [12] was “inactive” throughout. For the same compound, the Potency result in [13], in assay [15], in assay [20], in assay [16] and in [18] was “inactive” each time. Also, in assay [14], the Potency was 2620 nM (active).

`CC(C)c1ccc(NC(=O)N(C)C)cc1`: the Potency entry in assay [1], in [2], in assay [3], in assay [4], in assay [5] and in [6] was “inactive” in each case. The Potency result in [7], in assay [8], in assay [9], in [10], in [11] and in [12] was “inactive” throughout. The Potency entry in assay [13], in assay [14], in [15], in assay [20], in [16] and in [18] was “inactive” each time.

In the case of `O=[N+]([O-])CCO`, the Potency result in assay [1], in assay [2], in assay [3], in [4], in assay [5] and in assay [6] was “inactive” each time. For the same compound, the Potency result in assay [7], in [8], in assay [9], in assay [10], in assay [11] and in assay [12] was “inactive” each time. Besides, the Potency result in [13], in [14], in assay [15], in assay [20], in assay [17] and in [18] was “inactive” each time. In addition, in assay [19], the Potency entry was “inactive”.

Regarding `CCC(C)(C)c1ccc(O)cc1`, the Potency in [1] was 61.8 µM (active) and inactive; in assay [12] it was 37.9 µM (active) and inactive; in [13] it was 55.5 µM (active) and inactive. Also, the Potency entry in assay [2], in [3], in assay [4], in assay [5], in [6] and in [7] was “inactive” throughout. The Potency result in assay [8], in assay [9], in [10], in [11], in [14] and in assay [15] was “inactive” throughout. Moreover, the Potency result in assay [17], in assay [18] and in assay [19] was “inactive” throughout.

In the case of `OCCCl`, the Potency entry in [1], in [2], in [3], in assay [4], in assay [5] and in assay [6] was “inactive” each time. Further, the Potency entry in assay [7], in assay [8], in assay [9], in assay [10], in [11] and in [12] was “inactive” in each case. Moreover, the Potency entry in [13], in [14], in assay [15], in assay [20], in assay [16] and in assay [19] was “inactive” each time.
